# Data published in PubChem BioAssay.
# The other results are listed elsewhere or left out. Activity calls are given as the source filed them. Rule as the data show it, unless noted: active = activity above about 50%; inactive = the rest.
# Key:
# PEG-3 [1] = target: PEG-3 (UniProt Q6IN02); experiment: inhibition of PEG-3 promoter-driven reporter – cell-based, HeLa, luciferase, CREF/GAPDH counter-screen panel, dose response (AID 624167); settings: HeLa PEG-Prom luciferase reporter, overnight, CREF/GAPDH counter-screens; run 1, dose range 1, at 100 µM (top of the series)
# Chain of PEG-3 (Q6IN02 whole entry, looked up): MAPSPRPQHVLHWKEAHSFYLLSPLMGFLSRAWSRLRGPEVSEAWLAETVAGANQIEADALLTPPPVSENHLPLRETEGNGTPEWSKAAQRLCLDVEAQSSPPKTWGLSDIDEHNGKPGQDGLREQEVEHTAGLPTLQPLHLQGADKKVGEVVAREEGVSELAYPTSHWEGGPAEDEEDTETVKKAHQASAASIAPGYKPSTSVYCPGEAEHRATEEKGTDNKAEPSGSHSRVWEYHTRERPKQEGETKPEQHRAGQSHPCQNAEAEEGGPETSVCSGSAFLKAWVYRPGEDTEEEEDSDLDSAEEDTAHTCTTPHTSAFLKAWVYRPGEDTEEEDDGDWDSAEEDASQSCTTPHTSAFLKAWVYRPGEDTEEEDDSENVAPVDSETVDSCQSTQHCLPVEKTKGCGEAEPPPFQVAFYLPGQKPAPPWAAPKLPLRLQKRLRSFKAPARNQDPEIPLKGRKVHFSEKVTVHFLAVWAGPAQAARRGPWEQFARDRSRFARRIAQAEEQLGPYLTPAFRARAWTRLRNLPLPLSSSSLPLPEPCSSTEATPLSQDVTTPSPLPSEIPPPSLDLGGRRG
# PEG-3 [2] = target: PEG-3 (UniProt Q6IN02); experiment: as above; settings: HeLa PEG-Prom luciferase reporter, overnight, CREF/GAPDH counter-screens; run 2, dose range 1, at 100 µM (top of the series)
# [3] = inhibition of PEG-3 promoter luciferase signal – cell-based, HeLa, luciferase reporter, single concentration, confirmation (AID 602417;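 active = at 20 µM dose, 40% or more inhibition averaged across four replicates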); settings: HeLa PEG-Prom luciferase reporter, luminescence, overnight; at 20 µM; stronger effect = higher value
# [4] = target: Tumor necrosis factor receptor superfamily member 10B (Homo sapiens) (UniProt O14763); experiment: viability loss of caspase-8 NB7 cells with TRAIL – with/without TRAIL, luminescence panel, confirmation (AID 651596); settings: NB7 neuroblastoma + caspase-8, TRAIL sensitization, NB7 Caspase-8, with TRAIL, mean of runs, at 10 µM, stronger effect = higher value
# Chain of Tumor necrosis factor receptor superfamily member 10B (Homo sapiens) (O14763 whole entry, looked up): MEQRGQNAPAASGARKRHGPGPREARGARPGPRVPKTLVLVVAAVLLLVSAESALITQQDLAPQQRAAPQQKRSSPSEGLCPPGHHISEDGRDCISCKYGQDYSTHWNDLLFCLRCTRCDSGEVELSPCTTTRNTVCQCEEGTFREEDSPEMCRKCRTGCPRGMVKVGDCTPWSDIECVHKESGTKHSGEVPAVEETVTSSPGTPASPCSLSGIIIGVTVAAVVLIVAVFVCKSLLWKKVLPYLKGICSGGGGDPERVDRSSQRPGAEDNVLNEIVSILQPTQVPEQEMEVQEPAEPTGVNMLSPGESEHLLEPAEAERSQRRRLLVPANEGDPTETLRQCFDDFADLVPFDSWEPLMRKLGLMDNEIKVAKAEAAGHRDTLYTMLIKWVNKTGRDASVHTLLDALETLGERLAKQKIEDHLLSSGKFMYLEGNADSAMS
# [5] = as above; settings: NB7 neuroblastoma + caspase-8, without TRAIL, NB7 Caspase-8, without TRAIL, mean of runs, at 10 µM
# Rat fibroblasts (CREF) [6] = experiment: inhibition of PEG-3 promoter-driven reporter – cell-based, HeLa, luciferase, CREF/GAPDH counter-screen panel, dose response (AID 624167); settings: CREF/GAPDH counter-screens; run 1, dose range 1, at 100 µM (top of the series)
# Rat fibroblasts (CREF) [7] = experiment: as above; settings: CREF/GAPDH counter-screens; run 2, dose range 1, at 100 µM (top of the series)
# [8] = NFkB reporter suppression in cystic fibrosis bronchial cells – cell-based, uHTS hits, panel, cytotoxicity readout, dose response (AID 624344); settings: CF bronchial epithelial cells, PAF-induced NFkB reporter inhibition, with PAF, run 1; at 79 µM (top of the series)
# [9] = as above; settings: CF bronchial epithelial cells, PAF-induced NFkB reporter inhibition, with PAF, run 2; at 79 µM (top of the series)
compound,measurement,setting,value
O=C1NC(=S)N(c2ccccc2F)C(=O)/C1=C\c1cccs1,inhibition,PEG-3 [1],102%
same,inhibition,PEG-3 [2],99%
O=Cc1cn(Cc2ccc([N+](=O)[O-])cc2)c2ccccc12,inhibition,PEG-3 [1],1.6%
same,inhibition,PEG-3 [2],29.8%
O=Cc1cn(Cc2ccc(F)cc2)c2ccccc12,inhibition,PEG-3 [1],26.6%
same,inhibition,PEG-3 [2],60.7%
Cn1cccc1/C=C1/C(=O)NC(=S)N(Cc2ccc(F)cc2)C1=O,inhibition,PEG-3 [1],101%
same,inhibition,PEG-3 [2],100%
CCCCn1nnnc1C(CCSC)N1CCC(n2c(=O)[nH]c3ccccc32)CC1 (centres undefined),inhibition,PEG-3 [1],72.5%
same,inhibition,PEG-3 [2],71.8%
COc1cccc(C2CC3C(=O)C=CC2N3Cc2ccccc2)c1 (centres undefined),inhibition,PEG-3 [1],101%
same,inhibition,PEG-3 [2],100%
CCN(CC)C(=O)Cn1cc(/C=C2\C(=O)NC(=O)N(c3ccccc3F)C2=O)c2ccccc21,inhibition,PEG-3 [1],102%
same,inhibition,PEG-3 [2],98.9%
CC1(C)Cc2c(C#N)c(N3CCNCC3)nc(-c3ccco3)c2CS1,inhibition,[3],68.9% (active)
same,inhibition,PEG-3 [1],101%
same,inhibition,PEG-3 [2],101%
C[C@@H]1O[C@@H](O[C@@H]2C=C3CCC4C(CC[C@]5(C)[C@@H](c6ccc(=O)oc6)CC[C@]45O)[C@@]3(C)CC2)[C@H](O)[C@H](O)[C@H]1O (some centres undefined),inhibition,PEG-3 [1],99.3%
same,inhibition,PEG-3 [2],98.5%
same,activity,[4],82.2%
same,activity,[5],91.8%
COC(COC(N)=O)C1=C(N2CC2)C(=O)C(C)=C(N2CC2)C1=O (centres undefined),inhibition,PEG-3 [1],102%
same,inhibition,PEG-3 [2],101%
same,inhibition,Rat fibroblasts (CREF) [6],100%
same,inhibition,Rat fibroblasts (CREF) [7],98.7%
C[C@@H]1C[C@@H]([C@H](O)CC2CC(=O)NC(=O)C2)C(=O)[C@@H](C)C1,inhibition,PEG-3 [1],98%
same,inhibition,PEG-3 [2],101%
same,inhibition,Rat fibroblasts (CREF) [6],62.3%
same,inhibition,Rat fibroblasts (CREF) [7],58.2%
same,inhibition,[8],106%
same,inhibition,[9],116%
N#Cc1c(Br)n(C2OC(CO)C(O)C2O)c2ncnc(N)c12 (centres undefined),inhibition,[8],106%
same,inhibition,[9],107%
COc1ccc(CNCCc2c(C)[nH]c3ccc(OC(F)(F)F)cc23)c(OC)c1,inhibition,PEG-3 [1],102%
same,inhibition,PEG-3 [2],101%
C=Cc1cc(OC)c2c(c1)c(=O)oc1c2cc(OC)c2c(O)ccc(C3OC(C)C(O)C(C)(O)C3O)c21 (centres undefined),inhibition,PEG-3 [1],101%
same,inhibition,PEG-3 [2],102%
same,inhibition,Rat fibroblasts (CREF) [6],25.3%
same,inhibition,Rat fibroblasts (CREF) [7],31.8%
O=c1c2ccccc2nc(CSc2ncnc3nc[nH]c23)n1-c1ccc(Cl)c(Cl)c1,inhibition,PEG-3 [1],-43.1%
same,inhibition,PEG-3 [2],33.8%
CNCC(O)c1cc(OCc2ccccc2)c(OCc2ccccc2)cc1F (centres undefined),inhibition,PEG-3 [1],102%
same,inhibition,PEG-3 [2],102%
CC(=O)OC1(C)CC(C)C(=O)C(C(O)CC2CC(=O)NC(=O)C2)C1 (centres undefined),inhibition,PEG-3 [1],96.1%
same,inhibition,PEG-3 [2],94.4%
same,inhibition,Rat fibroblasts (CREF) [6],61.8%
same,inhibition,Rat fibroblasts (CREF) [7],56.4%
same,inhibition,[8],117%
same,inhibition,[9],108%
Cc1[nH]c2ccc(OC(F)(F)F)cc2c1CCNCc1cccc([N+](=O)[O-])c1,inhibition,PEG-3 [1],101%
same,inhibition,PEG-3 [2],101%
O=[N+]([O-])c1ccc(NC2CCN(Cc3ccccc3)CC2)c2ccncc12,inhibition,PEG-3 [1],102%
same,inhibition,PEG-3 [2],99%
COc1ccc(-n2c(/C=C/c3ccc(O)c(OC)c3)nc3ccccc3c2=O)cc1,inhibition,PEG-3 [1],101%
same,inhibition,PEG-3 [2],92.7%
COc1cc2nc(CN3CC=C(c4ccccc4)CC3)[nH]c(=O)c2cc1OC,inhibition,PEG-3 [1],93.8%
same,inhibition,PEG-3 [2],45.3%
same,inhibition,Rat fibroblasts (CREF) [6],38.6%
same,inhibition,Rat fibroblasts (CREF) [7],26.4%
CC(=O)OC1CC[C@]2(C#N)[C@H]3CC[C@]4(C)[C@H](C5C=CC(=O)O5)CCC4(O)C3CCC2(O)C1 (some centres undefined),inhibition,PEG-3 [1],98.6%
same,inhibition,PEG-3 [2],99.5%
same,inhibition,Rat fibroblasts (CREF) [6],-10.8%
same,inhibition,Rat fibroblasts (CREF) [7],7.93%
CC1=CC2OC3CC4OC(=O)C=CC=CC(C(C)O)OCC(O)C(C)CC(=O)OCC2(CC1O)C4(C)C31CO1 (centres undefined),inhibition,PEG-3 [1],101%
same,inhibition,PEG-3 [2],99.3%
same,activity,[4],92.3%
same,activity,[5],97.7%
CCC1(OC(=O)CN)C(=O)OCc2c1cc1n(c2=O)Cc2cc3ccccc3nc2-1 (centres undefined),inhibition,PEG-3 [1],100%
same,inhibition,PEG-3 [2],96.5%
same,inhibition,Rat fibroblasts (CREF) [6],65.4%
same,inhibition,Rat fibroblasts (CREF) [7],72%
N#Cc1ccc(Cn2cc(C=O)c3ccccc32)cc1,inhibition,PEG-3 [1],90.2%
same,inhibition,PEG-3 [2],42.5%
O=Cc1cn(Cc2cccc(F)c2)c2ccccc12,inhibition,PEG-3 [1],50.1%
same,inhibition,PEG-3 [2],75.9%
Cc1ccc(C)c(NP(=O)(Oc2ccccc2)Oc2ccccc2)c1,inhibition,PEG-3 [1],88.2%
same,inhibition,PEG-3 [2],96.7%
CCC(c1nnnn1-c1ccc2c(c1)OCCO2)N1CCC(n2c(=O)[nH]c3ccccc32)CC1 (centres undefined),inhibition,PEG-3 [1],101%
same,inhibition,PEG-3 [2],102%
same,inhibition,Rat fibroblasts (CREF) [6],76.5%
same,inhibition,Rat fibroblasts (CREF) [7],63.2%
CC(=O)OC(C)(C)/C=C/C(=O)C(C)(O)C1[C@H](O)C[C@@]2(C)C3CC=C4C(CC[C@@H](O)C4(C)C)[C@]3(CO)C(=O)C[C@]12C (some centres undefined),inhibition,PEG-3 [1],102%
same,inhibition,PEG-3 [2],101%
same,activity,[4],43.7%
same,activity,[5],71.7%
CCN(CCCl)c1cc(CN(C)C)cc(NC(=O)c2ccc(C(=O)Nc3cc(CN(C)C)cc(N(CC)CCCl)c3)cc2)c1,inhibition,PEG-3 [1],100%
same,inhibition,PEG-3 [2],101%
same,inhibition,Rat fibroblasts (CREF) [6],99.6%
same,inhibition,Rat fibroblasts (CREF) [7],97.7%
Cc1c(C(=O)N2CCC3(CC2)OCCO3)sc2ncnc(N3CCN(c4ccccn4)CC3)c12,inhibition,PEG-3 [1],97.5%
same,inhibition,PEG-3 [2],102%
CC1=CC2/C=C(\C)CCC(O)C(O)/C=C/C(=O)C23C(=O)NC(CC(C)C)C3C1C (centres undefined),inhibition,PEG-3 [1],102%
same,inhibition,PEG-3 [2],101%
same,inhibition,Rat fibroblasts (CREF) [6],100%
same,inhibition,Rat fibroblasts (CREF) [7],100%
same,activity,[4],95.3%
same,activity,[5],97.8%
CC[n+]1c(-c2ccccc2)c2cc(N)ccc2c2ccc(N)cc21,inhibition,PEG-3 [1],102%
same,inhibition,PEG-3 [2],102%
